PubChem BioAssay (EPA / NIEHS)
Inconclusive results are not listed. The source holds several records for some structures; these can differ, active in one and inactive in another. Active and inactive are the calls of the source. How the source made its calls: active means hit-call score of the fitted dose curve at least 0.9, where 1 is the maximum; inconclusive means response in the unintended direction; inactive means score below 0.9.

Assay: ACEA_ER_AUC_viability: ACEA Biosciences xCELLigence Real-Time Cell Analysis on Estrogen Receptor Agonism for Viability (AID 2283782);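 further: hit means loss of impedance signal meaning reduced cell growth or viability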
Outline: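 Viability endpoint: reduced impedance area under the curve relative to DMSO, recorded by real-time electrode sensing over ~80 h of continuous exposure. Duplicate plates of T47D in hormone-depleted medium; eight concentrations, 1:4 dilutions, 100 uM maximum.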

SMILES | AC50 | outcome
CCCCCCS | 50 µM (active) | –
CCCCCCCOC(=O)c1ccccc1C(=O)OCCCCCCC | – | inactive
O=C(O)C(F)(OC(F)(F)C(F)(OC(F)(F)C(F)(F)C(F)(F)F)C(F)(F)F)C(F)(F)F (centres undefined) | – | inactive
O=C(Cl)C(F)(F)C(F)(F)C(F)(F)C(F)(F)C(F)(F)C(F)(F)C(F)(F)C(F)(F)F | 127 µM (active) | –
N=C(N)C(F)(F)C(F)(F)C(F)(F)C(F)(F)C(F)(F)C(F)(F)C(F)(F)F | 75 µM (active) | –
C=C(C)C(=O)OCC(F)(F)C(F)(F)C(F)(F)F | – | inactive
O=C(O)C(F)(F)C(F)(F)C(F)(F)C(F)(F)C(F)(F)C(F)(F)C(F)(F)C(F)(F)C(F)(F)C(F)(F)C(F)(F)C(F)(F)F | 19.3 µM (active) | –
CCc1ccc(C(c2ccc(CC)cc2)C(Cl)Cl)cc1 | – | inactive
CO[Si](OC)(c1ccccc1)c1ccccc1 | 79.9 µM (active) | –
O=S(=O)(OCC(F)F)C(F)(F)F | – | inactive
O=C(O)C(F)(F)C(F)(F)C(F)(F)C(F)(F)C(F)(F)C(F)(F)C(F)(F)C(F)(F)Cl | 119 µM (active) | –
CC(=O)Nc1ccc(N=Nc2cc(C)ccc2O)cc1 | – | inactive
FC(F)(F)C(F)(F)C(F)(F)CI | – | inactive
FC(F)(F)C(F)(F)C(F)(F)C(F)(F)C(F)(F)C(F)(F)CC1CO1 (centres undefined) | – | inactive
Nc1ccc(S(=O)(=O)Nc2nccs2)cc1 | 26 µM (active) | inactive
CCCCCCCCCCCCCCCC[N+](C)(C)Cc1ccccc1 | 3.4 µM (active) | –
FC1CC(F)(F)C(F)(F)C1(F)F (centres undefined) | – | inactive
CC(C)(C)c1ccc(OC2CCCCC2O)cc1 (centres undefined) | – | inactive
CC(C)(C)C(=O)CC(=O)C(F)(F)C(F)(F)C(F)(F)F | – | inactive
Nc1ccc(Oc2cccc(Oc3ccc(N)cc3)c2)cc1 | 64.2 µM (active) | –
O=C(O)C(F)(OC(F)(F)C(F)(OC(F)(F)C(F)(OC(F)(F)C(F)(F)C(F)(F)F)C(F)(F)F)C(F)(F)F)C(F)(F)F (centres undefined) | – | inactive
COC(=O)CCC(F)(F)C(F)(F)C(F)(F)C(F)(F)F | – | inactive
O=S(=O)(O)C(F)(F)C(F)(F)C(F)(F)C(F)(F)C(F)(F)C(F)(F)C(F)(F)F | – | inactive
O=C(O)C(F)(F)C(F)(F)F | – | inactive
FC(F)(F)C(F)(F)C(F)(F)C(F)(F)C(F)(F)C(F)(F)C(F)(F)C(F)(F)CCS | – | inactive
FC(F)(F)C(F)(F)C(F)(F)C(F)(F)C(F)(F)C(F)(F)C(F)(F)Br | – | inactive
O=C(O)C(F)(F)C(F)(F)C(F)F | – | inactive
CCc1c(Br)c(Br)c(Br)c(Br)c1Br | – | inactive
